# PubChem BioAssay
# Values joined by “and” are separate entries in the source; they are usually repeats but may differ in a detail not shown here. Equal values may be shown once. Active and inactive are the calls of the source.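 The calls were made as follows, unless noted: active = compounds whose cell count with miR-34 switched on is under 0.7 times the count with it off; inactive = the rest.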
# How the values were obtained:
# [1] = compounds altering viability of human ES cells (AID 493140; call rule not given here;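 also: cells exposed to compounds for four days before counting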); details: human embryonic stem cell survival screen; stronger effect = higher value
# [2] = P. berghei load reduction in hepatocytes – cell-based, HepG2, luciferase luminescence, HepG2 viability, primary screen (AID 624349; in the data active = parasite load remaining mostly below about 12%, no sharp cut-off; inactive = mostly above about 10%;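 also: 100% = mean of DMSO negative control wells on the same plate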); details: P. berghei liver stage in HepG2, luciferase luminescence, concentration not given here; parasite load remaining: stronger effect = lower value; viability: measured here: HepG2 viability without parasites
# [3] = Wnt pathway potentiators raising nuclear beta-catenin – imaging, WNT3A-conditioned medium, mouse C2C12, NPC library, primary screen (AID 1117326; in the data active = nuclear beta-catenin stimulation mostly above about 4.2%, no sharp cut-off; inactive = mostly below about 10%); details: stronger effect = higher value
# [4] = stimulators of insulin release from INS-1E, primary screen, cell-based, 5 mM glucose, NPC library (AID 1117329;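 active = compound raises insulin release from rat beta cells at 5 mM glucose, no numeric limit stated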); details: rat INS-1E insulin secretion, at 10 µM, stronger effect = higher value
# [5] = growth inhibition of GSK3B-pretreated HCT116 cells – cell-based, CellTiter-Glo, 0.2 to 20 µM (AID 1117336;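 active = compounds lowering colon cancer cell viability after pretreatment blocking the GSK3B kinase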); details: HCT116 viability after GSK3B inhibitor, at 20 µM, stronger effect = higher value
# [6] = inhibition of endothelial tube formation, primary screen, imaging, VEGF stimulated, CD31 staining, tube area, NPC library (AID 1117340;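 active = compound that reduces growth-factor-driven endothelial tube area in a mixed cell culture, no cutoff stated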); details: VEGF-stimulated ADSC/ECFC co-culture, at 10 µM, stronger effect = higher value
# [7] = GLP1 release stimulators, primary, NCI-H716, NPC library (AID 1117341;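 active = compound raises GLP1 secretion from the human gut endocrine cells, with no numeric limit stated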); details: NCI-H716 cells, at 10 µM, stronger effect = higher value
# [8] = HCT116 colon cancer cell growth inhibition, primary screen, CellTiter-Glo luminescence, NPC library (AID 1117342;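 active = compounds that lower survival of HCT116 colon cancer cells in the luminescence readout, no numeric limit stated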); details: at 20 µM (top of the series)
# [9] = reduced SW480 viability measured with CellTiter-Glo, NPC library, primary (AID 1117343;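 active = compounds that lower viability of the colon cancer cells in the luminescence readout, with no numeric limit stated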); details: CellTiter-Glo luminescence; at 20 µM (top of the series) unless noted
# [10] = NPC library primary testing for decreased DLD-1 cell viability via CellTiter-Glo (AID 1117346;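 active = compounds that lower survival of DLD-1 colon cancer cells in the luminescence readout, no cutoff given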); details: DLD-1 viability, CellTiter-Glo luminescence; at 20 µM (top of the series)
# [11] = EMT-state selective cytotoxicity in co-culture – imaging, PC-3E GFP, TEM4-18 mCherry, primary screen (AID 1345086;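 active = compounds killing one labelled cell type while sparing the other, by normalised counts and ratio limits, not self-fluorescent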;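 as to all read-outs here: cells exposed to compound for 72 h before imaging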;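 as to red/green cell ratio (normalised): normalised mesenchymal count divided by normalised epithelial count so high means epithelial killing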); details: PC-3E GFP / TEM4-18 mCherry co-culture, imaging cell counts, at 1 µM; for red/green cell ratio (normalised): actives lie on both sides, counts scaled to control wells, 1 = unselective
# [12] = viability loss with induced miR-34 in A549 – imaging, A549 dox-inducible miR-34, nuclei and caspase counts, primary screen (AID 1347080); details: A549 miR-34 inducible, Hoechst nuclei count, 48 h
# [13] = MELAS cybrid and Rieske KO viability enhancers – cell-based, MELAS cybrids, Rieske KO mouse fibroblasts, CellTiter-Glo, primary screen (AID 1508586;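 active = mean z-score across replicates of 1.96 or higher in either the MELAS or the Rieske mutant cell line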;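 also: z relative to plate mean and SD of compound and empty wells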); details: low glucose
# [14] = biological target: NAD(+) hydrolase SARM1 (Homo sapiens) (UniProt Q6SZW1); assay: blocking NAD cleavage by SARM1 SAM-TIR – cell lysate, NAD-Glo luminescence (AID 1508614;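 active = compound whose remaining NAD level is above about 45 nM, limit read from the data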;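 also: higher remaining NAD means stronger inhibition of SARM1 NADase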); details: SAM-TIR HEK293T lysate NADase, at 1 µM, stronger effect = higher value
# Sequence of NAD(+) hydrolase SARM1 (Homo sapiens) (Q6SZW1 whole entry, looked up): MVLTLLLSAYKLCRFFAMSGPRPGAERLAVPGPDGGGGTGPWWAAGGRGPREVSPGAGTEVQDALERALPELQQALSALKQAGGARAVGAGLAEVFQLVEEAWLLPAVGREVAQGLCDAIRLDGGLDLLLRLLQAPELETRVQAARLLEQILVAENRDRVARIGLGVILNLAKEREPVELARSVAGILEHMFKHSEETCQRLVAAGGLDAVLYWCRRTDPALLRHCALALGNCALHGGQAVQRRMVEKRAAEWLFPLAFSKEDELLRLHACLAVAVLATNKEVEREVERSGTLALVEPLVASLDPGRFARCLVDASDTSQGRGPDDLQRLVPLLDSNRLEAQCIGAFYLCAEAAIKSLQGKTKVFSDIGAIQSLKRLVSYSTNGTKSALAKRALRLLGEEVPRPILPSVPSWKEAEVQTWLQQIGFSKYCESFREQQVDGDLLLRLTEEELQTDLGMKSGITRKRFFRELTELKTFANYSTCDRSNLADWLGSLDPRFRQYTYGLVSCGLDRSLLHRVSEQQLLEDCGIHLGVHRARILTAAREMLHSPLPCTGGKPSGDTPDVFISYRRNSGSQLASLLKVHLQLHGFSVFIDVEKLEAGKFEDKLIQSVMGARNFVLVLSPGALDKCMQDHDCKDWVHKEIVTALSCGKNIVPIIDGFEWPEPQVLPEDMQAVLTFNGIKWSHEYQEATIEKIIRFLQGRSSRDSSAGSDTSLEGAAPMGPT
# [15] = growth inhibition, single agent or in combination, cell-based, chromothripsis tumors, cisplatin or BGB combos (AID 1671449; in the data active = inhibition above about 80%;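 also: cells exposed for 96 hours; 0% = vehicle DMSO and 100% = killing by high DMSO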); details: LFS_MB_P medulloblastoma cells
# [16] = growth inhibition, single agent and combos, cell-based, chromothripsis tumors, cisplatin or BGB combos (AID 1671450; in the data active = inhibition above about 80%;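 also: cells exposed to compound for four days; 0% = vehicle DMSO and 100% = cell killing by high DMSO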); details: HDN33 neuroblastoma cells, stronger effect = higher value
# [17] = growth inhibition, single agents and combos, ICB984, cell-based, cisplatin or BGB combos, synergistic combos for chromothripsis tumors (AID 1671451; call rule not given here;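 also: cells exposed for 96 hours before readout; 0% = vehicle DMSO and 100% = killing by high DMSO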); details: ICB984 medulloblastoma cells, drug combinations, stronger effect = higher value
# [18] = growth inhibition, single agents and combos, HTB85, cell-based, BGB or cisplatin IC20 combos, synergistic combos for chromothripsis tumors (AID 1671453; in the data active = inhibition above about 80%;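 also: cells exposed for 96 hours before readout; 0% = vehicle DMSO and 100% = high DMSO killing control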); details: HTB85 osteosarcoma cells, drug combinations, stronger effect = higher value
# [19] = growth inhibition, MDA-MB-436, cell-based, BGB or cisplatin combos, synergistic combos for chromothripsis tumors (AID 1671458; call rule not given here;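 also: cells exposed for 96 hours; 0% = vehicle DMSO and 100% = killing by high DMSO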); details: MDA-MB-436 breast carcinoma growth inhibition, drug combinations, stronger effect = higher value
# [20] = measured here: epithelial PC-3E GFP cell survival
# [21] = measured here: mesenchymal TEM4-18 mCherry cell survival
# [22] = stronger effect = lower value, cell number ratio, induced over uninduced
# [23] = measured here: relative caspase fold change +Dox/-Dox
# [24] = measured here: total cells with miR-34 induction, stronger effect = lower value
# [25] = measured here: total cells without miR-34 induction
# [26] = MELAS cybrid survival, CellTiter-Glo 48 h, stronger effect = higher value
# [27] = Rieske KO mouse fibroblast survival, CellTiter-Glo 72 h
structure (smiles),measurement,setting,value
CNCCCC1c2ccccc2C=Cc2ccccc21,survival,[1],0.667 (inactive)
same,parasite load remaining,[2],64.9% (inactive) and 67.7% (inactive)
same,viability,[2],77.6% and 100%
same,nuclear beta-catenin stimulation,[3]; at 10 µM,2% (inactive)
same,nuclear beta-catenin stimulation,"[3]; stimulation, at 2 µM",0.5%
same,insulin secretion stimulation,[4],1.7% (inactive)
same,viability decrease,[5],-46.9% (inactive)
same,tube area decrease,[6],40.6% (active)
same,GLP1 secretion stimulation,[7],6.8% (inactive)
same,inhibition of viability,[8],39.3% (inactive)
same,viability decrease (inhibition),[9],87.8% (active)
same,viability decrease (inhibition),[10],30.3% (inactive)
same,red/green cell ratio (normalised),[11],1.06 (inactive)
same,normalised cell number,[11]; [20],0.98
same,normalised cell number,[11]; [21],1.04
same,fold change,[12]; [22],1.12 (inactive) and 0.946 (inactive) and 0.93 (inactive)
same,fold change,[12]; [23],1.27 and 1.04 and 5.53
same,cell count,[12]; [24],6500 and 6350 and 11800
same,cell count,[12]; [25],5820 and 6720 and 12700
same,z-score,[13]; [26],-0.141 (inactive)
same,z-score,[13]; [27],-0.441
same,remaining NAD,[14],10 nM (inactive)
N=C(N=C(N)N)N1CCOCC1,survival,[1],19.5 (inactive)
same,parasite load remaining,[2],19.9% (inactive) and 108% (inactive) and 72.1% (inactive)
same,viability,[2],51% and 98% and 255%
same,nuclear beta-catenin stimulation,[3]; at 10 µM,1.2% (inactive)
same,nuclear beta-catenin stimulation,"[3]; stimulation, at 2 µM",1.4%
same,insulin secretion stimulation,[4],-2.5% (inactive)
same,viability decrease,[5],-5.75% (inactive)
same,tube area decrease,[6],4.5% (inactive)
same,GLP1 secretion stimulation,[7],1.9% (inactive)
same,inhibition of viability,[8],14.6% (inactive)
same,viability decrease (inhibition),[9],34.4% (inactive)
same,viability decrease (inhibition),[10],4.15% (inactive)
same,red/green cell ratio (normalised),[11],0.95 (inactive)
same,normalised cell number,[11]; [20],0.9
same,normalised cell number,[11]; [21],0.86
same,z-score,[13]; [26],-0.354 (inactive) and -0.415 (inactive) and 0.363 (inactive)
same,z-score,[13]; [27],0.794 and 0.165 and 0.626
same,remaining NAD,[14],10 nM (inactive)
same,inhibition,"[15]; at 0.5 µM, stronger effect = higher value",0.66% (inactive)
same,inhibition,"[15]; measured here: combination with BGB IC20, at 0.005 µM",31.7%
same,inhibition,"[15]; measured here: combination with BGB IC40, at 0.005 µM",-13.4%
same,inhibition,"[15]; measured here: combination with BGB IC40, at 0.05 µM",-9.47%
same,inhibition,"[15]; measured here: combination with cisplatin, at 0.5 µM, stronger effect = higher value",66.2%
same,inhibition,"[15]; measured here: combination with cisplatin, at 5 µM, stronger effect = higher value",-1.14%
same,inhibition,"[16]; BGB combo, at 5 µM",12.3%
same,inhibition,[16]; at 0.5 µM,-2.43% (inactive)
same,inhibition,"[16]; cisplatin combo, at 5 µM",9.3%
same,inhibition,"[16]; measured here: with BGB IC20 combination, at 0.5 µM",-2.61%
same,inhibition,"[16]; measured here: with cisplatin IC20 combination, at 0.5 µM",-1.22%
same,inhibition,"[16]; single agent, at 5 µM",6.99%
same,inhibition,"[17]; BGB IC20 combo, at 0.005 µM",3.73%
same,inhibition,"[17]; BGB IC40 combo, at 0.005 µM",-7.45%
same,inhibition,"[17]; BGB IC40 combo, at 0.05 µM",-3.82%
same,inhibition,[17]; at 0.5 µM,-14.1% (inactive)
same,inhibition,"[17]; cisplatin combo, at 0.05 µM",-6.72%
same,inhibition,"[17]; cisplatin combo, at 0.5 µM",-17.9%
same,inhibition,"[17]; cisplatin combo, at 5 µM",-29%
same,inhibition,"[17]; measured here: 5 uM single agent, at 5 µM",-1.94%
same,inhibition,[18]; at 0.5 µM,-5.39% (inactive)
same,inhibition,"[18]; measured here: with BGB IC20, at 0.5 µM",1.31%
same,inhibition,"[18]; measured here: with BGB IC20, at 5 µM",-31%
same,inhibition,"[18]; measured here: with cisplatin IC20, at 0.5 µM",-27.9%
same,inhibition,"[18]; measured here: with cisplatin IC20, at 5 µM",-17.8%
same,inhibition,"[18]; single agent, at 5 µM",-7.35%
same,inhibition,[19]; at 0.5 µM,-3.31% (inactive)
same,inhibition,"[19]; measured here: BGB combination, at 0.5 µM",-4.36%
same,inhibition,"[19]; measured here: BGB combination, at 5 µM",-6.45%
same,inhibition,"[19]; measured here: cisplatin combination, at 0.5 µM",-3.15%
same,inhibition,"[19]; measured here: cisplatin combination, at 5 µM",-8.98%
NCCCNCCSP(=O)(O)O,parasite load remaining,[2],26.6% (inactive)
same,viability,[2],110%
same,nuclear beta-catenin stimulation,[3]; at 10 µM,-1.3% (inactive)
same,nuclear beta-catenin stimulation,"[3]; stimulation, at 2 µM",0.9%
same,insulin secretion stimulation,[4],3% (inactive)
same,viability decrease,[5],-4.2% (inactive)
same,tube area decrease,[6],-8.5% (inactive)
same,GLP1 secretion stimulation,[7],-1.2% (inactive)
same,inhibition of viability,[8],2.2% (inactive)
same,viability decrease (inhibition),[9],0.3% (inactive)
same,viability decrease (inhibition),[10],0% (inactive)
same,red/green cell ratio (normalised),[11],1.19 (inactive)
same,normalised cell number,[11]; [20],1.03
same,normalised cell number,[11]; [21],1.23
same,fold change,[12]; [22],1.03 (inactive) and 0.865 (inactive)
same,fold change,[12]; [23],1.84 and 1.27
same,cell count,[12]; [24],10300 and 9430
same,cell count,[12]; [25],10000 and 10900
same,z-score,[13]; [26],0.141 (inactive) and 0.413 (inactive)
same,z-score,[13]; [27],-0.0647 and -0.947
same,remaining NAD,[14],10 nM (inactive)
O=C(O)CN(CCN(CC(=O)O)CC(=O)O)CCN(CC(=O)O)CC(=O)O,survival,[1],5 (inactive)
same,parasite load remaining,[2],120% (inactive) and 34.8% (inactive)
same,viability,[2],101% and 170%
same,nuclear beta-catenin stimulation,[3]; at 10 µM,-0.8% (inactive)
same,nuclear beta-catenin stimulation,"[3]; stimulation, at 2 µM",-1.5%
same,insulin secretion stimulation,[4],1.5% (inactive)
same,viability decrease,[5],79% (active)
same,tube area decrease,[6],-14.3% (inactive)
same,GLP1 secretion stimulation,[7],0.1% (inactive)
same,inhibition of viability,[8],53.1% (active)
same,viability decrease (inhibition),[9],79.5% (active)
same,viability decrease (inhibition),[10],31.1% (inactive)
same,red/green cell ratio (normalised),[11],1.45 (inactive)
same,normalised cell number,[11]; [20],0.48
same,normalised cell number,[11]; [21],0.7
same,fold change,[12]; [22],1.07 (inactive) and 0.79 (inactive) and 0.864 (inactive)
same,fold change,[12]; [23],1.26 and 1.98 and 3.01
same,cell count,[12]; [24],8980 and 7930 and 10700
same,cell count,[12]; [25],8380 and 10000 and 12300
same,z-score,[13]; [26],0.621 (inactive)
same,z-score,[13]; [27],0.97
same,remaining NAD,[14],10 nM (inactive)
CC(O)CN(CCN(CC(C)O)CC(C)O)CC(C)O (configuration not stated),nuclear beta-catenin stimulation,[3]; at 10 µM,2% (inactive)
same,nuclear beta-catenin stimulation,"[3]; stimulation, at 2 µM",2.5%
same,insulin secretion stimulation,[4],0.5% (inactive)
same,viability decrease,[5],-38.9% (inactive)
same,tube area decrease,[6],5.2% (inactive)
same,GLP1 secretion stimulation,[7],-4.1% (inactive)
same,inhibition of viability,[8],3.07% (inactive)
same,viability decrease (inhibition),[9],18.9% (inactive)
same,viability decrease (inhibition),[10],-3.8% (inactive)
same,red/green cell ratio (normalised),[11],1.23 (inactive)
same,normalised cell number,[11]; [20],0.98
same,normalised cell number,[11]; [21],1.2
same,fold change,[12]; [22],1.01 (inactive)
same,fold change,[12]; [23],0.821
same,cell count,[12]; [24],9510
same,cell count,[12]; [25],9380
Nc1cc(C(Cl)=C(Cl)Cl)c(S(N)(=O)=O)cc1S(N)(=O)=O,survival,[1],8.08 (inactive)
same,parasite load remaining,[2],69.8% (inactive) and 78.4% (inactive) and 58% (inactive)
same,viability,[2],125% and 85.5% and 102%
same,nuclear beta-catenin stimulation,[3]; at 10 µM,3.8% (inactive)
same,nuclear beta-catenin stimulation,"[3]; stimulation, at 2 µM",4.2%
same,insulin secretion stimulation,[4],1.4% (inactive)
same,viability decrease,[5],19% (inactive)
same,tube area decrease,[6],7% (inactive)
same,GLP1 secretion stimulation,[7],12.7% (inactive)
same,inhibition of viability,[8],-3.03% (inactive)
same,viability decrease (inhibition),[9],-22% (inactive)
same,viability decrease (inhibition),[10],4.8% (inactive)
same,red/green cell ratio (normalised),[11],0.84 (inactive)
same,normalised cell number,[11]; [20],1.14
same,normalised cell number,[11]; [21],0.96
same,fold change,[12]; [22],0.893 (inactive) and 0.936 (inactive) and 0.859 (inactive)
same,fold change,[12]; [23],1.43 and 0.803 and 4.71
same,cell count,[12]; [24],8790 and 9570 and 11100
same,cell count,[12]; [25],9850 and 10200 and 12900
same,z-score,[13]; [26],-0.253 (inactive) and -0.139 (inactive)
same,z-score,[13]; [27],0.393 and 0.0455
same,remaining NAD,[14],10 nM (inactive)
